Activity calls are given as the source filed them. Unless noted, how the calls were made is not given here.
Assays:
[1] = compound effects on lung adenocarcinoma cell viability – A549, calcein-AM fluorescence, 48 h, basal, profiling panel (AID 1162); conditions: higher = more signal; further: test concentration not given here
[2] = compound effects on differentiated 3T3-L1 adipocyte viability – cell-based, 3T3-L1 adipocytes, calcein-AM fluorescence, 48 h, basal, profiling panel (AID 1163); conditions: 3T3-L1 adipocytes viability, higher = more signal; further: test concentration not given here
[3] = compound effects on hepatocellular carcinoma cell viability – HepG2, calcein-AM fluorescence, 48 h, basal, profiling panel (AID 1164); conditions: higher = more signal; further: test concentration not given here
[4] = compound effects on multiple myeloma cell viability – MM1S, calcein-AM fluorescence, 48 h, basal, profiling panel (AID 1165); conditions: higher = more signal; further: test concentration not given here
[5] = calcein-AM signal in unstimulated myeloma cells – cell-based, calcein-AM fluorescence, 48 h, PK04 Diversity Set, profiling panel (AID 1166); conditions: RPMI8226 myeloma viability, higher = more signal;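 further: cells grown under basal conditions without added stimulus; test concentration not given here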
[6] = JC-1 mitochondrial signal, unstimulated HepG2 cells – cell-based, JC-1 fluorescence, 24 h, 100 nL compound, profiling panel (AID 1167); conditions: HepG2 mitochondrial potential, higher = more signal; further: test concentration not given here
[7] = JC-1 mitochondrial signal, unstimulated adipocytes – cell-based, JC-1 fluorescence, 3T3-L1 adipocytes, 24 h, 100 nL compound, profiling panel (AID 1168); conditions: JC-1 mitochondrial fluorescence, higher = more signal, called active from +8 up or from −8 down; further: test concentration not given here
[8] = JC-1 mitochondrial signal, unstimulated myeloma cells – cell-based, JC-1 fluorescence, RPMI8226, 24 h, 100 nL compound, profiling panel (AID 1169); conditions: JC-1 mitochondrial potential fluorescence, higher = more signal; further: test concentration not given here
[9] = JC-1 mitochondrial signal, unstimulated MM1S myeloma – cell-based, JC-1 fluorescence, 24 h, 100 nL compound, profiling panel (AID 1170); conditions: MM1S mitochondrial potential, higher = more signal; further: test concentration not given here
[10] = resazurin metabolic signal in A549 cells – cell-based, resazurin fluorescence, 24 h, PK04 Diversity Set, profiling panel (AID 1171); conditions: A549 viability, higher = more signal, called active from +8 up or from −8 down; further: test concentration not given here
[11] = resazurin metabolic signal in HepG2 cells – cell-based, resazurin fluorescence, 24 h, PK04 Diversity Set, profiling panel (AID 1172); conditions: HepG2 viability, higher = more signal; further: test concentration not given here
[12] = budding yeast growth changes without added modifier – OD600, strain BY4716, 24 h, basal condition, primary screen (AID 1173); conditions: S. cerevisiae BY4716 growth, OD600, 24 h; higher = more signal, called active from +8 up or from −8 down
[13] = viability profiling in MM1S myeloma cells – cell-based, resazurin fluorescence, basal, 24 h, PK04 Diversity Set, profiling panel (AID 1174); conditions: higher = more signal, called active from +8 up or from −8 down; further: test concentration not given here
[14] = target: Dihydroorotate dehydrogenase (quinone), mitochondrial (Plasmodium falciparum (isolate 3D7)) (UniProt Q08210); test: inhibition of P. falciparum DHODH – biochemical, C-terminal His tag, absorbance 600 nm, primary screen (AID 1175); conditions: PfDHODH enzyme, DCIP absorbance 600 nm; higher = more signal, called active from +8 up or from −8 down;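 further: recombinant parasite enzyme with a five histidine tag at its C terminus; test concentration not given here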
[15] = inhibition of PAO1 biofilm formation – strain PAO1, LB-PBS medium, absorbance 600 nm, primary screen (AID 1176); further: test concentration not given here; conditions: P. aeruginosa PAO1 growth/biofilm, A600, 12 h; higher = more signal
[16] = growth modulation of vineyard yeast isolate – strain RM11-1a, OD600, basal, 24 h, primary screen (AID 1177);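 further: cultures grown under basal conditions with no added stressor; test concentration not given here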; conditions: S. cerevisiae RM11-1a growth, OD600, 24 h; higher = more signal, called active from +8 up or from −8 down
[17] = growth of efflux-deficient E. coli DRC39 – strain DRC39, OD650, 24 h, E. coli filamentation inducers, primary screen (AID 1178);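 further: growth measured as culture turbidity by optical density at 650 nm; test concentration not given here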; conditions: E. coli DRC39 acrAB, higher = more signal, called active from +8 up or from −8 down
[18] = growth of efflux-deficient E. coli DRC39 – strain DRC39, OD650, 48 h, E. coli filamentation inducers, primary screen (AID 1179);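 further: screen aims at cell division blockers that make cells filament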; conditions: E. coli DRC39 delta-acrAB growth, higher = more signal, called active from +8 up or from −8 down
[19] = viability profiling in RPMI8226 myeloma cells – cell-based, resazurin fluorescence, basal, 24 h, PK04 Diversity Set, profiling panel (AID 1180); conditions: higher = more signal;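 further: RPMI8826 multiple myeloma cell line at 5000 cells per well; test concentration not given here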
[20] = target: E3 ubiquitin-protein ligase XIAP (Homo sapiens) (UniProt P98170); test: small molecules binding XIAP protein – biophysical, small-molecule microarray, fluorescence 635 nm, primary screen (AID 1181); conditions: higher = more signal;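 further: score merges 667 nm emission and signal to noise over triplicate slides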
Chain of E3 ubiquitin-protein ligase XIAP (Homo sapiens) (P98170 whole entry, looked up): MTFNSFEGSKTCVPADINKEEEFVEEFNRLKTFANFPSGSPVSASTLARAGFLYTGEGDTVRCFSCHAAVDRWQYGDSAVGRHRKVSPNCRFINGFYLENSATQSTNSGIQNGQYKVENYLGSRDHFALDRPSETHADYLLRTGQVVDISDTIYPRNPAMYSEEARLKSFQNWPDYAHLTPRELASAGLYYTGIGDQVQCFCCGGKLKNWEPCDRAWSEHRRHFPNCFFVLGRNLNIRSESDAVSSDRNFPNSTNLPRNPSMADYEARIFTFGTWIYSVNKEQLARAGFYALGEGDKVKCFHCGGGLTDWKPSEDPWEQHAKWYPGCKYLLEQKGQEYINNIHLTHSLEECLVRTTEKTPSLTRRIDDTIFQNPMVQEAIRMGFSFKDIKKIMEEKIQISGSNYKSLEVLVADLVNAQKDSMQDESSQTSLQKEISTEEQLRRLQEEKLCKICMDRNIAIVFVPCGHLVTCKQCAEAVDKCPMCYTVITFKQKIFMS

Chain of Dihydroorotate dehydrogenase (quinone), mitochondrial (Plasmodium falciparum (isolate 3D7)) (Q08210 whole entry, looked up): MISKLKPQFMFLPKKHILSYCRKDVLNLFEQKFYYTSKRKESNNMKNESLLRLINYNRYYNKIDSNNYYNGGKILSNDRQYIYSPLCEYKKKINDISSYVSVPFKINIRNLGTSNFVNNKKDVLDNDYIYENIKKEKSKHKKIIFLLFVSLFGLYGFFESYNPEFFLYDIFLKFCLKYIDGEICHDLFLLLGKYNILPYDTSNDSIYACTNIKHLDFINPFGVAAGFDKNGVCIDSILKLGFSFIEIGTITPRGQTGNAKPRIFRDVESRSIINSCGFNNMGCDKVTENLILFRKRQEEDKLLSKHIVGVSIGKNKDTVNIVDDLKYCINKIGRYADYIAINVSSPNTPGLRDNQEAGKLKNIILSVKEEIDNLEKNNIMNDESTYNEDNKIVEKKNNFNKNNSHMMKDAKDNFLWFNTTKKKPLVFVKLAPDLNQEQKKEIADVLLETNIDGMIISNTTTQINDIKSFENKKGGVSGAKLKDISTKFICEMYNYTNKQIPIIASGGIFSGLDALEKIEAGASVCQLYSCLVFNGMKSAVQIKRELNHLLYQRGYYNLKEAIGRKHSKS

## CCCC[C@@H](O)C1=C(COc2ccccc2)C[C@H]2C(=O)N(C)C(=O)[C@H]2[C@H]1CO
[1]
  z-score: 0.683
[2]
  z-score: 0.0659
[3]
  z-score: 1.54
[4]
  z-score: 0.196
[5]
  z-score: 0.131
[6]
  z-score: 1.11
[7]
  z-score: 0.56 (inactive)
[8]
  z-score: 0.547
[9]
  z-score: -2.03
[10]
  z-score: -0.703 (inactive)
[11]
  z-score: -0.0624
[12]
  z-score: -3.78 (inactive)
[13]
  z-score: 0.147 (inactive)
[14]
  composite z-score: -1.85 (inactive)
[15]
  z-score: 0.613 (inactive)
[16]
  z-score: -3.3 (inactive)
[17]
  z-score: 1.6 (inactive)
[18]
  z-score: 1.41 (inactive)
[19]
  z-score: 0.296
[20]
  composite z-score: -0.127

## CC1=C([C@H](O)CCc2ccccc2)[C@H](CO)[C@@H]2C(=O)N(C)C(=O)[C@@H]2C1
[1]
  z-score: 1.18
[2]
  z-score: -0.371
[3]
  z-score: -0.473
[4]
  z-score: 0.236
[5]
  z-score: -0.245
[6]
  z-score: -0.622
[7]
  z-score: 0.459 (inactive)
[8]
  z-score: -0.0985
[9]
  z-score: -0.279
[10]
  z-score: -0.39 (inactive)
[11]
  z-score: -0.0457
[12]
  z-score: -2.32 (inactive)
[13]
  z-score: -0.382 (inactive)
[14]
  composite z-score: -1.2 (inactive)
[15]
  z-score: 0.176 (inactive)
[16]
  z-score: 0.291 (inactive)
[17]
  z-score: 0.15 (inactive)
[18]
  z-score: 0.181 (inactive)
[19]
  z-score: 0.149
[20]
  composite z-score: -0.152

## O=C(NCC(F)(F)F)[C@@H]1c2ccccc2C(=O)N(Cc2ccccc2C(F)(F)F)[C@H]1c1ccc(CO)cc1
[1]
  z-score: 0.215
[2]
  z-score: -0.484
[3]
  z-score: 0.0606
[4]
  z-score: 0.0756
[5]
  z-score: -0.328
[6]
  z-score: 0.277
[7]
  z-score: -1.07 (inactive)
[8]
  z-score: 0.0161
[9]
  z-score: -0.894
[10]
  z-score: 0.456 (inactive)
[11]
  z-score: -0.0877
[12]
  z-score: 0.0223 (inactive)
[13]
  z-score: -0.474 (inactive)
[14]
  composite z-score: -0.184 (inactive)
[15]
  z-score: 0.292 (inactive)
[16]
  z-score: -0.246 (inactive)
[17]
  z-score: -0.308 (inactive)
[18]
  z-score: 0.263 (inactive)
[19]
  z-score: -0.853
[20]
  composite z-score: -0.184

## C=C(/C(=C/C[C@@H](OC(C)=O)c1cccc(OCCO)c1)c1cc(C(=O)OC)ccc1OC)C(C)C
[1]
  z-score: -0.0413
[2]
  z-score: 0.0983
[3]
  z-score: -0.159
[4]
  z-score: -0.881
[5]
  z-score: -0.264
[6]
  z-score: 1.86
[7]
  z-score: -0.789 (inactive)
[8]
  z-score: 0.373
[9]
  z-score: -0.682
[10]
  z-score: 2.17 (inactive)
[11]
  z-score: 1.47
[12]
  z-score: -0.0321 (inactive)
[13]
  z-score: 0.172 (inactive)
[14]
  composite z-score: -1.4 (inactive)
[15]
  z-score: -0.153 (inactive)
[16]
  z-score: 0.258 (inactive)
[17]
  z-score: 0.233 (inactive)
[18]
  z-score: 0.547 (inactive)
[19]
  z-score: 0.883
[20]
  composite z-score: -0.0622

## CN(C)C(=O)[C@]1(CCS(=O)(=O)c2ccccc2)N=C(c2ccc(OCCCO)cc2)O[C@@H]1c1ccccc1N=[N+]=[N-]
[1]
  z-score: 1.12
[2]
  z-score: 0.503
[3]
  z-score: 0.591
[4]
  z-score: -0.133
[5]
  z-score: 0.517
[6]
  z-score: 0.621
[7]
  z-score: -0.00563 (inactive)
[8]
  z-score: -1.18
[9]
  z-score: -0.809
[10]
  z-score: -0.859 (inactive)
[11]
  z-score: -0.622
[12]
  z-score: -0.0799 (inactive)
[13]
  z-score: -0.99 (inactive)
[14]
  composite z-score: 1.05 (inactive)
[15]
  z-score: 0.218 (inactive)
[16]
  z-score: 0.386 (inactive)
[17]
  z-score: 0.292 (inactive)
[18]
  z-score: 0.393 (inactive)
[19]
  z-score: -1.01
[20]
  composite z-score: 0.273

## COC(=O)[C@@]1(Cc2ccccc2N=[N+]=[N-])N=C(c2ccc(OCCCO)cc2)O[C@H]1c1ccccc1N=[N+]=[N-]
[1]
  z-score: -1.53
[2]
  z-score: 0.342
[3]
  z-score: -5.52
[4]
  z-score: -3.65
[5]
  z-score: -4.04
[6]
  z-score: -1.63
[7]
  z-score: -0.0913 (inactive)
[8]
  z-score: -1.13
[9]
  z-score: -2.92
[10]
  z-score: -2.94 (inactive)
[11]
  z-score: -4.43
[12]
  z-score: -0.596 (inactive)
[13]
  z-score: -8.41 (active)
[14]
  composite z-score: -0.071 (inactive)
[15]
  z-score: 0.715 (inactive)
[16]
  z-score: 0.897 (inactive)
[17]
  z-score: 2.12 (inactive)
[18]
  z-score: 1.91 (inactive)
[19]
  z-score: -6.83
[20]
  composite z-score: 0.0296

## COCCOC(=O)N1C(=O)[C@@]2(c3cc(C#CCCO)ccc31)[C@H](c1ccccc1OCCO)N1[C@H](c3ccccc3)[C@H](c3ccccc3)OC(=O)[C@H]1[C@@H]2C(=O)Nc1nc2ccccc2s1
[1]
  z-score: 0.148
[2]
  z-score: -0.676
[3]
  z-score: 0.169
[4]
  z-score: -1.11
[5]
  z-score: -0.813
[6]
  z-score: -3.28
[7]
  z-score: -0.192 (inactive)
[8]
  z-score: -0.417
[9]
  z-score: -0.998
[10]
  z-score: 0.854 (inactive)
[11]
  z-score: 1.03
[12]
  z-score: 1.13 (inactive)
[13]
  z-score: -0.125 (inactive)
[14]
  composite z-score: -0.26 (inactive)
[15]
  z-score: 2.51 (inactive)
[16]
  z-score: 1.79 (inactive)
[17]
  z-score: -0.233 (inactive)
[18]
  z-score: -0.324 (inactive)
[19]
  z-score: -0.411
[20]
  composite z-score: -0.115

## [N-]=[N+]=Nc1ccccc1[C@@H]1OC(c2ccc(OCCCO)cc2)=N[C@]1(Cc1ccccc1)C(=O)NCC(O)CO (stereo not given in full)
[1]
  z-score: -0.828
[2]
  z-score: 0.509
[3]
  z-score: -0.306
[4]
  z-score: -1.94
[5]
  z-score: -1.81
[6]
  z-score: 0.307
[7]
  z-score: 0.778 (inactive)
[8]
  z-score: -1.15
[9]
  z-score: -0.318
[10]
  z-score: -0.545 (inactive)
[11]
  z-score: 0.0381
[12]
  z-score: -2.75 (inactive)
[13]
  z-score: -0.53 (inactive)
[14]
  composite z-score: 0.255 (inactive)
[15]
  z-score: -0.291 (inactive)
[16]
  z-score: 1.06 (inactive)
[17]
  z-score: 2.24 (inactive)
[18]
  z-score: 0.783 (inactive)
[19]
  z-score: -0.71
[20]
  composite z-score: 0.366

Source: PubChem BioAssay
